Results from PubChem BioAssay (NCI).
Several values for one entry are separate records, joined by “and”; a condition that tells them apart may be missing. Identical values can stand only once. The panel holds about 83,000 compounds, 20% with a hit somewhere; the sample as a whole holds those more often.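 48-hour exposure, single concentration, 96-well plates; percent growth endpoint where 0 means no net growth. Active: below 10.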 A structure can be active in one record and inactive in another. Activity calls are given as the source filed them.

test system: MDA-MB-468 breast; assay: NCI-60 one-dose screen, 48 h (100 = growth as untreated, 0 = no growth, -100 = all killed); settings: 10 µM unless noted

Structure (SMILES) | growth
CC(C)c1ccc(-n2c(=S)[nH]c3sc4cc(O)ccc4c3c2=O)cc1 | 96.5% (inactive)
CC(C)c1ccc(NC(=O)Nc2ccc(NC(=O)CCCC(=O)NOCc3ccccc3)cc2)cc1 | 85% (inactive)
COc1ccc2c(c1)c(=O)oc1c(C)c(OCC(C)=O)ccc12 | 88.5% (inactive)
COc1cc2c(=O)n(CCN(C)C)c3c4cc5c(cc4ccc3c2cc1OC)OCO5 | -66.8% (active)
Cc1ccc(NC(=O)c2ccc(CN3CC[C@H](N(C)C)C3)c(C(F)(F)F)c2)cc1Nc1nccc(-c2cncnc2)n1 | -36.5% (active)
Cc1cccc(C[C@H](NC(=O)Nc2ccc(Cl)cc2F)C(=O)N[C@@H]2C(=O)N3C[C@H](O)C[C@H]3C(=O)N3CCCC[C@H]3C(=O)N[C@@H](C)C(=O)N3C[C@H](C)C[C@H]3C(=O)O[C@H]2C)c1 | -7.94% (active)
Cc1nc(NC(=O)N2CCC[C@H]2C(N)=O)sc1-c1ccnc(C(C)(C)C(F)(F)F)c1 | 6.59% (active)
Cc1ccc(C)c2c1sc1nc(N3CCOCC3)c(C#N)c(=O)n12 | 86.9% (inactive)
Nc1nc(-c2cccc([N+](=O)[O-])c2)c(N=Nc2ccccc2[N+](=O)[O-])s1 | 74.8% (inactive)
COc1cc2nc(NC3CCC3)nc(NC3CCN(C(C)C)CC3)c2cc1OC | 16.5% (inactive)
COc1cccc2c1C=C1CCCCC3=Cc4c(OC)cccc4OC13O2 | 19% (inactive)
C[C@H]1[C@H](C)CC[C@]2(COC(=O)CCC(=O)O)CC[C@]3(C)C(=CC[C@@H]4[C@@]5(C)CCCNC(C)(C)[C@@H]5CC[C@]43C)[C@H]12 | 69% [100 µM] (inactive)
Cc1cc(C)c(-c2c(O)c(Br)c(-c3c(C)cc(C)c(Br)c3C)c(O)c2Br)c(C)c1Br | 48.9% (inactive)
CC(CN=Cc1ccccc1O)N=Cc1ccccc1O (stereo not given) | 115% (inactive) and 98% (inactive)
COc1ccccc1C(=O)Nc1cccc(NC(=O)c2ccoc2C)c1 | 14% (inactive)
CCOC(=O)c1c(NC(=O)c2ccc(C(C)(C)C)cc2)sc2cc(O)ccc12 | 87.9% (inactive)
Cn1cc(-c2nc(-c3c[nH]c4c(Cl)nccc34)cs2)c2cc(F)ccc21 | 1.89% (active)
O=C(Cc1nc2cc(Cl)c(Cl)cc2nc1CC(=O)c1cccnc1)c1cccnc1 | 33.8% (inactive)
O=C(Nc1ccc(Cl)c(Cl)c1)NC(CO)(CO)CO | 95.9% (inactive)
COc1ccc(Oc2nc(Nc3ccc(N4CCOCC4)nc3)ncc2NC(=O)c2cc(OC)cc(OC)c2)cc1 | 82.1% (inactive)

Structure (SMILES) | growth
COC(=O)c1ccc(NC2=C(Cl)C(=O)C(C)=C(C)C2=O)cc1 | -45.9% (active)
COc1ccc(-c2ncnc3c2ncn3C/C=C/CCl)cc1 | -3.89% (active) and 61.5% (inactive)
N#Cc1c(-c2cccs2)c(C#N)c(=O)n(Cc2nc3ccccc3[nH]2)c1N | 88.5% (inactive)
Nc1ccc(-c2ccc(-c3ccccc3N)c3[nH]c4ccccc4c23)cc1 | -5.32% (active)
O=C1CC2C=CCN2C=C1NC(=O)c1ccccc1 (stereo not given) | 98.9% (inactive)
O=C(OCC1OC(n2cc(C(F)(F)F)c(=O)[nH]c2=O)CC1OC(=O)c1ccc([N+](=O)[O-])cc1)c1ccc([N+](=O)[O-])cc1 (stereo not given) | 85.3% (inactive)
C#CCOc1ccc(C(Nc2cc(Cl)ccc2Cl)c2nnnn2C2CCCCC2)cc1 (stereo not given) | 88.5% (inactive)
O=C1NC(=O)/C(=C/c2ccc(OCc3cc4ccccc4nc3Cl)cc2)S1 | 92% (inactive)
C/C(=N\NC(=S)Nc1ccc(Br)cc1)c1cc2ccccc2oc1=O | -23.5% (active)
Cn1c(=O)[nH]c(=O)c2nc(CCC(=O)NCCC(=O)O)c(=O)[nH]c21 | 102% (inactive)
Cc1ccc(S(=O)(=O)OC2COCOC2C(OS(=O)(=O)c2ccc(C)cc2)C2OCOCC2OS(=O)(=O)c2ccc(C)cc2)cc1 (stereo not given) | 108% (inactive)
OCCc1ccc(Cl)cc1 | 103% (inactive)
CC1(C)Cc2c(sc3ncn4nc(-c5ccc(O)cc5)nc4c23)CO1 | 61.4% (inactive)
CS(=O)(=O)c1nsc(N)n1 | 109% (inactive)
Cc1c(Cl)cccc1S(=O)(=O)Nc1ccc2c(c1)C(=O)N(C1CCC(=O)NC1=O)C2=O (stereo not given) | 27.2% (inactive)
Cc1cc(Nc2nc(N3CCOCC3)nc3ccccc23)n[nH]1 | 55.9% (inactive)
CC(C)(C)c1ccc(NS(=O)(=O)c2ccc3nc(NC(=O)c4cnccn4)[nH]c3c2)cc1 | -18.6% (active)
COc1cc2c(Nc3ccc(-c4ccc(N)cc4)cc3)ncnc2c(OC)c1OC | 71.9% (inactive)
O=C(N/N=C/c1c(Cl)cccc1Cl)c1cccnc1Nc1cccc(C(F)(F)F)c1 | 26.6% (inactive)
O=C(CCCCCCNC(=O)C(O)(O)C(F)(F)F)Nc1ccc(-c2ccccc2)cc1 | -10.5% (active)
